NCOA1 inh = SRC1 coactivator transcriptional activity inhibitors, primary screen, cell-based, luminescence; Nuclear receptor coactivator 1 (Homo sapiens), Q15788; HEK293 GAL4-SRC1 luciferase reporter; inhibition, % at 3.6 µM; hit rate 0.12% among 360,000; AID 588354, 2011;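 active = inhibition above the campaign mean plus 3 SD, with each screening campaign given its own cutoff, cut at about 60% in these data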;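 also: 0% = DMSO treated cells and 100% = gossypol at 36 µM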
NCOA3 inh = SRC3 coactivator transcriptional activity inhibitors, primary screen, cell-based, luminescence | inhibition, % at 3.6 µM | hit rate 0.17% among 360,000 | HEK293 GAL4-SRC3 luciferase reporter | AID 588352, 2011;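 active = inhibition above a per-campaign cutoff, the mean of all compounds plus 3 SD, cut at about 60% in these data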;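 also: 0% = DMSO-treated cells and 100% = gossypol-treated cells at 36 µM; higher means less SRC3-driven luciferase light from the GAL4 reporter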
LRH-1 inv ag = LRH-1 (NR5A2) inverse agonists, primary screen, cell-based, luminescence, HEK293T, StAR-luciferase reporter. Nuclear receptor subfamily 5 group A member 2 (Homo sapiens), O00482. LRH-1 transfected, 24 h. inhibition, % at 3.6 µM. hit rate 0.13% among 360,000. AID 602396, 2012;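 active = inhibition above the mean inhibition of all tested compounds plus 3 SD, cut at about 73% in these data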;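 also: 0% = DMSO wells and 100% = reporter-only cells lacking LRH-1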
SRC2 inh = inhibition of GAL4-SRC2 driven luciferase reporter, primary screen, SRC2 inhibitor project, cell-based, luminescence; HEK293 GAL4-SRC2 luciferase reporter; inhibition, % at 9 µM; Nuclear receptor coactivator 2 (Homo sapiens), Q15596; hit rate 0.17% among 370,000; AID 651957, 2012;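 active = inhibition above the mean inhibition of all tested compounds plus 3 SD, set per campaign, cut at about 52% in these data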;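 also: 0% = DMSO treated cells and 100% = cells given Gossypol at 36 µM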
COUP-TFII inh = NR2F2 transcriptional activity inhibitors, primary screen, cell-based, luciferase reporter, HEK293T, luminescence. COUP transcription factor 2 (Homo sapiens), P24468. HEK293T NGFI-A luciferase reporter. inhibition, % at 8.6 µM. hit rate 0.7% among 370,000. AID 686940, 2013;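 active = inhibition above a per-plate cutoff, mean inhibition of test wells between control levels plus 3 SD, cut at about 38% in these data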;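 also: cells cotransfected with COUP-TFII expression vector driving the NGFI-A reporter; 0% = median of COUP-TF2 test wells and 100% = reporter-only cells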
Gli-Sufu block = Gli-Sufu pathway antagonists, primary screen, luciferase luminescence, Sufu-KO-LIGHT cells, uHTS; Sufu-KO-LIGHT fibroblasts, Gli luciferase reporter luminescence; inhibition, % at 5 µM; hit rate 0.74% among 340,000;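 active = inhibition above about 55%, limit read from the data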;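 also: 0% = DMSO-treated cells and 100% = wells with medium but no cells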
Gli antag conf = Gli-SUFU pathway antagonists, confirmation, single concentration, luciferase luminescence, Sufu-KO-LIGHT cells; hit rate 40% among 2,500; AID 602428, 2012; shares compounds with Gli-Sufu block; inhibition, % at 5 µM; Gli luciferase reporter;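 active = mean inhibition at 5 µM reaching about 45%, limit read from the data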;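 also: plate controls were DMSO-treated cells for no effect and wells lacking cells for full effect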
Gli cytotox = cytotoxicity in Sufu-KO-LIGHT cells, confirmation, cytotoxicity control for Gli-SUFU antagonist project, cell-based, ATP luminescence, single concentration; hit rate 32% among 2,500; shares compounds with Gli-Sufu block; cytotoxicity, % at 5 µM; AID 651994, 2013;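 active = mean cytotoxicity at 5 µM above about 25%, limit read from the data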;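 also: cells exposed to compound overnight for roughly 16 to 18 hours; plate controls were DMSO wells with cells for no effect and medium without cells for full effect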
Wnt3a counter = Wnt3a reporter signal inhibition, confirmation, counter-screen for Gli-SUFU antagonist project, Wnt-LIGHT cells, luminescence, single concentration | Wnt3a-driven luciferase reporter | shares compounds with Gli-Sufu block | hit rate 20% among 2,500 | inhibition, % at 6.25 µM;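 active = mean inhibition above about 25%, limit read from the data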
Starred values were filed as active, the others as inactive. This is a sample that favours compounds with a hit; in the whole collection about 1.3% have one here.

Screening COc1cccc(CN(C)C(=O)c2cccc(NC(=O)CC3SC(N4CCCCC4)=NC3=O)c2)c1OC (stereo unspecified) returned NCOA1 inh 11.8, NCOA3 inh 4.9, LRH-1 inv ag -13.5, SRC2 inh 27.4, COUP-TFII inh -8.3 and Gli-Sufu block -4.3.
Screening CCOC(=O)C1(Cc2ccccc2)CCN(Cc2ccc(C(F)(F)F)cc2)CC1 returned SRC2 inh -8.2 and COUP-TFII inh -4.9.
CCCCNC(=O)c1cn(CC)c2ccc(S(=O)(=O)N3CCCCCC3)cc2c1=O was read as NCOA1 inh 10.1, NCOA3 inh 2.0, LRH-1 inv ag -13.1, SRC2 inh 20.1, COUP-TFII inh 18.2, Gli-Sufu block 52.0, Gli antag conf 19.3, Gli cytotox 40.1* and Wnt3a counter -28.4.
O=C(NCCc1c[nH]c2ccccc12)OCc1cn(Cc2ccc(F)cc2F)nn1 was read as SRC2 inh -16.9 and COUP-TFII inh 0.9.
Screening C[C@H]1[C@@H](NCC2CCCCC2)CC[C@@]23CCCN2C(=O)CCC[C@@H]13 returned COUP-TFII inh -16.2.
For O=C(CCl)N=c1sccn1Cc1cccc2ccccc12 the results were NCOA1 inh -9.6, NCOA3 inh 16.0, LRH-1 inv ag 37.0, SRC2 inh 26.1, COUP-TFII inh -4.8, Gli-Sufu block 95.8*, Gli antag conf 33.4, Gli cytotox 15.1 and Wnt3a counter -18.4.
CN1/C(=C\C(=O)c2cncc(Br)c2)C(C)(C)c2ccccc21 was read as NCOA1 inh 9.5, NCOA3 inh 22.6, LRH-1 inv ag 4.6, SRC2 inh 24.7, COUP-TFII inh 23.7, Gli-Sufu block 65.9*, Gli antag conf 69.5*, Gli cytotox 36.7* and Wnt3a counter 15.0.
COc1ccccc1CNC(=O)[C@H](C)N1C(=O)N2CCc3c([nH]c4ccccc34)[C@@]2(C)C1=O was read as NCOA1 inh 4.2, NCOA3 inh 13.8, LRH-1 inv ag 6.8, SRC2 inh 5.9, COUP-TFII inh 6.0, Gli-Sufu block 65.9*, Gli antag conf 34.1, Gli cytotox 5.4 and Wnt3a counter 1.8.
`CN1C(=O)c2cc(NC(=O)Cc3ccccc3)ccc2OC[C@H]2O[C@H](CC(=O)O)CC[C@H]21` gave SRC2 inh 13.6 and COUP-TFII inh 13.6.
COC(=O)C1CN(Cc2ccc(OC)cc2)CCS(=O)(=O)N1Cc1ccc(C(F)(F)F)cc1 (stereo unspecified) was read as SRC2 inh 2.7 and COUP-TFII inh 26.6.
Screening CCCCNC[C@@]12CO[C@H](c3ccc(Cl)cc3)N1[C@@H](c1ccc(Cl)cc1)SC2 returned SRC2 inh 1.9 and COUP-TFII inh -2.1.
`CCOC(=O)c1sc(NC(=O)CSc2n[nH]c(-c3ccccc3)n2)c(C#N)c1C` gave NCOA1 inh -24.3, NCOA3 inh 2.0, LRH-1 inv ag -1.7, SRC2 inh -13.9, COUP-TFII inh -2.4 and Gli-Sufu block 16.1.
For Cc1nn(-c2ccccc2)c2sc(C(=O)N3CCN(Cc4ccc(F)cc4)CC3)cc12 the results were SRC2 inh -17.1 and COUP-TFII inh 9.0.
For CCOc1ccc(C2=Nn3cnnc3SC2)cc1 the results were NCOA1 inh -8.1, NCOA3 inh 10.3, LRH-1 inv ag -3.5, SRC2 inh -9.5, COUP-TFII inh 8.8, Gli-Sufu block 99.1*, Gli antag conf 14.2, Gli cytotox 20.1 and Wnt3a counter 27.3*.
For CN(C)c1ccc(C(C[N+](=O)[O-])c2c(N)n(C)c(=O)n(C)c2=O)c(F)c1C#N (stereo unspecified) the results were NCOA1 inh 4.5, NCOA3 inh 4.7, LRH-1 inv ag 15.8, SRC2 inh 35.3, COUP-TFII inh -1.7 and Gli-Sufu block -3.2.
For O=S1(=O)c2c(cccc2N2CCSCC2)Oc2ccccc2CN1Cc1cn(Cc2ccccc2C(F)(F)F)nn1 the results were SRC2 inh 23.5 and COUP-TFII inh -2.9.
`CCC1=Nc2cc(C(=O)NCc3ccco3)ccc2Sc2ccc(C)cc21` gave NCOA1 inh -5.0, NCOA3 inh 16.4, LRH-1 inv ag 23.3, SRC2 inh 13.9, COUP-TFII inh -73.6, Gli-Sufu block 57.4*, Gli antag conf 62.2*, Gli cytotox 59.0* and Wnt3a counter 7.0.
Screening Cn1ccc(C(=O)N/N=C/c2c[nH]c3ccccc23)n1 returned NCOA1 inh -36.4, NCOA3 inh -23.3, LRH-1 inv ag -29.0, SRC2 inh -28.5, COUP-TFII inh -3.6, Gli-Sufu block 97.2*, Gli antag conf 6.2, Gli cytotox 20.1 and Wnt3a counter -49.9.
For O=C(CNC(=O)Cc1ccccc1)NCC(=O)OCc1ccccc1 the results were NCOA1 inh 5.0, NCOA3 inh 1.9, LRH-1 inv ag 14.9, SRC2 inh -30.4, COUP-TFII inh 5.1, Gli-Sufu block 98.7*, Gli antag conf 9.8, Gli cytotox 16.1 and Wnt3a counter -11.3.
Screening O=C(CCC1CCCCC1)Nc1cccnc1 returned NCOA1 inh -11.6, NCOA3 inh 1.3, LRH-1 inv ag -14.7, SRC2 inh -20.6, COUP-TFII inh 1.3, Gli-Sufu block 56.3*, Gli antag conf 18.9, Gli cytotox -8.9 and Wnt3a counter -22.4.
`CCC(C)(C)n1nnnc1C(c1cc2cc(OC)ccc2[nH]c1=O)N1CCc2ccccc21` (stereo unspecified) gave NCOA1 inh -32.7, NCOA3 inh 12.6, LRH-1 inv ag 12.1, SRC2 inh 11.5, COUP-TFII inh 8.4 and Gli-Sufu block 17.4.
`CCCn1c2c(c(=N)c3c1CCC3)CCCC2` gave NCOA1 inh 24.3, NCOA3 inh 13.8, LRH-1 inv ag 60.2, SRC2 inh 20.5, COUP-TFII inh 24.8, Gli-Sufu block 61.2*, Gli antag conf 59.6*, Gli cytotox 19.3 and Wnt3a counter 1.7.
